The source of these data is PubChem BioAssay AID2314 (National Center for Advancing Translational Sciences (NCATS), 2010).

Among all 300,000 compounds or so, about 37,000 (12%) were called active. The full list was thinned out, with actives kept by preference. Unmarked numbers belong to inactive results. Rule as the data show it: active = max response mostly above about 13% (no sharp cut-off); inactive = mostly below about 14%.

The experiment is described as follows: Cycloheximide Counterscreen for Small Molecule Inhibitors of Shiga Toxin. Also: read at 38.3 µM for the half of the compounds with a filed dose; 0% is about no effect. Particulars: cell reporter, cycloheximide protein synthesis inhibition counterscreen; stronger effect = higher value.
As to `COC(=O)C(C)n1cnc2c(nnn2-c2ccc(F)cc2)c1=O` (stereo not drawn), the max response was -2.37%.
In the case of `Cc1nn(-c2ncc(C(F)(F)F)cc2Cl)c(=O)n1-c1ccccc1`, the max response is 0.461%.
With `COc1ccccc1-c1nnc(SCC(=O)Nc2cc(C)on2)o1`, the max response was 2.69%.
Consider `O=C(Nc1ccccc1F)C1C2C=CC3(O2)C1C(=O)N(c1cccnc1)C3C(=O)NC1CCCCC1` (stereo not drawn), for which the max response was 41.8% (active).
Take `CC(=O)Cn1ncc(N2CCOCC2)c(Br)c1=O`: the max response was 8.19%.
On to `COc1ccc(F)cc1C(=O)C1CCCN(C(=O)CCc2ccccn2)C1` (stereo not drawn), for which the max response was 7.94%.
Take `CN(C)c1ccc(/C=N/NC(=O)C(O)c2ccc(Br)cc2)cc1` (stereo not drawn): the max response is 8.48%.
For the compound `O=C(NC1=NCCS1)c1ccc(Cl)s1`, the max response was 66.8% (active).
For the compound `CCCCSc1nc2ccccc2[nH]1`, the max response is 30.4% (active).
Turning to `Clc1ccc2nc(CSc3ccccc3)cn2c1`, the max response was 26.2% (active).
In the case of `O=S(=O)(Nc1cccc(-n2cnnn2)c1)c1cnc(Cl)c(Cl)c1`, the max response was 4.36%.
In the case of `FC(F)(F)c1cc(-c2ccco2)nc(NCc2ccc(Cl)cc2)n1`, the max response was -4.49%.
To `COc1cccc(CC(=O)Nc2nc(-c3ccc(OC)c(OC)c3)cs2)c1` belongs -5.12%.
With `CNc1ccc(SC#N)cc1`, the max response is -2%.
For the compound `Cc1ccc(OCC(=O)Nc2ccc(NC(=O)c3cccs3)cc2)c(C)c1`, the max response is -4.62%.
As for `CCOC(=O)Cc1csc(NC(=O)C(C)(C)C)n1`, the figure is 26.6% (active).
Turning to `Fc1ccccc1CCNc1nnnn1-c1ccccc1`, the max response is 0.858%.
Take `O=C(Nc1ccon1)c1sc2ccccc2c1Cl`: the max response is 64.4% (active).
To `OC(COc1ccc2ccccc2c1)Cn1cncn1` (stereo not drawn) belongs 8.69%; to `CC1CC(C)CN(C(=O)CSc2ccsc2[N+](=O)[O-])C1` (stereo not drawn), 25.5%.
With `Cc1ccc(NC2CCCN(C(=O)CCc3cn[nH]c3)C2)cc1C` (stereo not drawn), the max response is 2.58%.
As for `COc1ccccc1OCCOc1ccc(/C=N/n2cnnc2)cc1`, the max response is -5.27%.
In the case of `OCCNc1nc2ccccc2[nH]1`, the max response was -3.17%.
To `Cc1ccc2oc(=O)c3cnn(CC(=O)N(Cc4ccco4)C4CCCCC4)c3c2c1` belongs -5.66%.
As for `COCCCn1c2nc3ccccc3nc2c2c(=O)n(Cc3ccc(Cl)cc3)c(C)nc21`, the max response was 1.89%.
For `Nc1ccn(C2CC(O)C(CO)O2)c(=O)n1` (stereo not drawn), the max response was -1.51%.
As for `COCCNC(=O)CSc1nc2sccc2c(=O)n1-c1ccccc1`, the figure is -7.71%; as for `CC(=O)Nc1ccc(/C=C/C(=O)c2ccccc2)cc1`, 30.5% (active).
`COc1cc(/C=N/NC(=O)CNC(=O)c2ccncc2)ccc1OC(C)=O`: the max response was -4.24%.
To `CCSc1nnc(-c2cc3c(s2)-c2ccccc2CC3)o1` belongs 40.7% (active).
To `COc1ccccc1NC(=O)CCC(=O)OC(C)C(=O)c1ccccc1` (stereo not drawn) belongs -2.18%; to `COc1ccccc1CC(=O)Nc1ccc(S(=O)(=O)N2CCCC2)cc1`, -4.23%; to `CCC(O)C1CCN(Cc2cn(-c3ccc(OC)cc3)nc2-c2cccc(F)c2)CC1` (stereo not drawn), 10.6% (active).
`CCc1ccc(Oc2coc3cc(O)ccc3c2=O)cc1`: the max response is 31.5% (active).
Consider `CCOCCOC(=O)C(C)Oc1ccc(Oc2ncc(C(F)(F)F)cc2Cl)cc1` (stereo not drawn), for which the max response is 0.288%.
Consider `Cc1cccc(NC(=O)N(Cc2cc3cc(C)cc(C)c3[nH]c2=O)CC2COCCO2)c1` (stereo not drawn), for which the max response was -3.44%.
On to `COc1cccc(CC(=O)Nc2ccc(-c3csc(C)n3)cc2)c1`, for which the max response is 15.4%.
As for `COc1ccc(C(=O)NC2CC(C)(C)Cc3c2cnn3-c2ccccc2)c(OC)c1` (stereo not drawn), the figure is 0.758%.
Turning to `COc1ccc(C(=O)Nc2ccc(S(=O)(=O)Nc3onc(C)c3C)cc2)cc1OC`, the max response was -2.06%.
Consider `CCn1c(=S)sc2c(=O)n(CC(=O)Nc3cccc(Br)c3)c(C)nc21`, for which the max response is -2.2%.
`CCOC(=O)c1ccc(NC(=O)CNC(=O)c2ccco2)cc1`: the max response is -0.716%.
In the case of `CN(C)CCCN=Cc1c(O)n(Cc2ccco2)c(=O)[nH]c1=O`, the max response was 8%.
Take `CC1(C)CC(=O)c2c(n(S(=O)(=O)c3ccccc3)c3ccc(NS(=O)(=O)c4ccccc4)cc23)C1`: the max response was -1.24%.
Regarding `CC(=O)NC(CC(=O)Nc1nc(-c2ccccc2)c(C(C)=O)s1)c1ccccc1` (stereo not drawn), the max response is -6.12%.
As for `O=C(NNC(=O)c1cc2c(s1)CCCC2)c1ccccc1`, the figure is 60.8% (active); as for `CC(C)(C)NC(=O)CSc1nnc(NC(=O)CCc2ccccc2)s1`, -0.182%; as for `CC(C)Cc1nc(Nc2ccc(S(=O)(=O)N3CCCC3)cc2)c2nnn(Cc3ccccc3)c2n1`, -1.7%.
For the compound `CCOC(=O)C1=C(CCc2ccccc2)NC(=O)NC1c1ccc2ccccc2c1` (stereo not drawn), the max response was -1.16%.
For `COc1ccc(-n2nnc3c(=O)n(CC(=O)OCc4ccccc4)cnc32)cc1`, the max response was 0.544%.
In the case of `Cc1ccccc1CCNC(=O)C1CCC(=O)N(Cc2ccc(Cl)cc2)C1` (stereo not drawn), the max response is 6.9%.
As for `CS(=O)(=O)N(Cc1ccccc1)c1ccc(C(=O)NN=C2CCCCCC2)cc1`, the figure is 0.492%; as for `Cc1cc(=O)[nH]c(SCc2cccc(F)c2)n1`, 0.752%; as for `C=CCC(NCc1ccco1)c1ccc(OC)cc1` (stereo not drawn), 1.37%.
As for `Cc1ccn(-c2cccc(-n3ccc(C)n3)n2)n1`, the figure is 91.1% (active); as for `COc1ccc(C(=O)CCC(=O)Nc2cccnc2)c(OC)c1`, -5.23%; as for `O=C(CN(Cc1ccccc1)C(=O)CCC(=O)Nc1ccccn1)NCCc1ccccc1`, -3.42%.
Take `O=C(c1ccc(CSc2ccccc2)cc1)N1CCCCCC1`: the max response is 66.2% (active).
As for `Cc1nc2ccccc2c2oc(C(=O)NCC3CCCO3)cc12` (stereo not drawn), the max response was -1.07%.
As for `COc1ccc(CCNC(=O)C(=O)NCc2ccccc2C)cc1OC`, the figure is -2.75%; as for `O=C(/C=N/O)Nc1ccccc1`, -2.41%; as for `CN(c1ccc2nc3ccccc3c(=O)n2n1)C1CCCCC1`, -12.8%.
For the compound `Cc1cnc(C(=O)Oc2cccc(Cl)c2Cl)cn1`, the max response is -2.93%.
As for `COc1ccccc1CCNC(=O)c1c(C)nn(CC(C)C)c1Cl`, the figure is 39% (active).
